# Only some compounds are listed: those with a hit (about 10% of all), similar ones and a draw of the others.
# G9a inh: blocks human histone lysine methyltransferase G9a. Q96KQ7. G9a H3K9 monomethylation, AlphaScreen, 2 h. Potency, µM (highest dose often 102 µM), hits mostly inhibitors. 350,000 compounds, 8.8% hits. AID 504332; note: nearly all actives have a fitted effect of over 75% in size
#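 Compounds were preincubated with 20 nM G9a for 15 min, after which biotinylated H3K9 peptide (500 nM) and SAM (20 uM) started a 2 h room-temperature reaction. Monomethylated product was quantified by antibody-based AlphaScreen chemiluminescence.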
# GLS inh: glutaminase GLS (human) inhibition; GLS enzymatic activity, qHTS titration; Potency, µM (titrated, usually from 45.5 µM), usual class: inhibitors; 410,000 compounds, 0.21% hits; AID 624170
#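 Coupled fluorescence readout: glutamate oxidase/HRP/Amplex Red detect glutamate formed by hKGA from L-glutamine (1 mM solution added). Buffer 45 mM KH2PO4 pH 8.2, 0.02% Tween-20; reads at t0 and 30 min RT.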
# JMJD2A Tudor inh: inhibitors of human JMJD2A Tudor domain | O75164 | AlphaScreen JMJD2A-Tudor / H3K4me3 peptide binding | Potency, µM (top dose mostly 114 µM), most hits filed as inhibitors | 390,000 compounds, 4.4% hits; note: nearly all actives have a fitted effect of over 50% in size
# HP1b chromo inh: inhibitors of HP1-beta chromodomain binding to methylated histone tails | P83916 | AlphaScreen HP1-beta / biotin-H3K9me3 peptide binding | Potency, µM (highest dose often 114 µM), hits mostly inhibitors | 390,000 compounds, 0.56% hits; note: nearly all actives have a fitted effect of over 70% in size
#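 Compound inhibition of the preformed complex between 50 nM HP1-beta and 50 nM biotinylated H3K9me3 peptide was read by AlphaScreen. Buffer was PBS pH 7.4 with 0.01% Tween-20. Incubations ran 30 min at room temperature, with 10 ug/mL donor/acceptor beads.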
# BAZ2B block: inhibitors of human BAZ2B bromodomain | AlphaScreen BAZ2B-H3K14Ac peptide displacement | Q9UIF8 | Potency, µM (highest dose often 114 µM), usual class: inhibitors | 360,000 compounds, 4.4% hits; note: nearly all actives have a fitted effect of over 60% in size
#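 In this displacement format the biotinylated H3(5-23) peptide acetylated at Lys14 serves as ligand at 50 nM, with BAZ2B at 50 nM in PBS pH 7.4 containing 0.01% Tween-20. Donor and acceptor beads are 10 ug/mL final.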
# Numbers stand for hits; – = inactive; ? = inconclusive; · = no result given; [ ] = another dose, or the depositor's remark. Calls come from the whole dose curve; as a rule, active = well fitted curve in the direction sought with a large enough effect; inconclusive = small, poorly fitted or top-dose-only effect, or another doubt; inactive = no such curve, though single readings can be large; an effect the other way counts as inactive or inconclusive.
SMILES,G9a inh,GLS inh,JMJD2A Tudor inh,HP1b chromo inh,BAZ2B block
Cc1ccc(CN2CCN(/N=C/c3ccc(O)c(O)c3)CC2)cc1,·,?,22µM,20µM,50µM
C[N+]1(CC(=O)NNc2c3ccccc3nc3ccccc23)CCOCC1,50µM,·,·,·,?
O=C(CCl)Nc1c2c(nn1-c1ccccc1)CSC2,–,–,44.7µM,–,–
C#CCOCCOCCOCCNc1nc(N2CCN(C(=O)[C@H](CCCCN)n3cc(CN)nn3)CC2)nc(N2CCN(C(=O)[C@H](CCC(=O)O)n3cc([C@@H](N)CCSC)nn3)CC2)n1,·,–,89µM,–,·
CCN(C(=O)CN1CCN(C)CC1)c1cccc2ccccc12,1.8µM,–,1.8µM,?,32µM
O=C(Cn1cccc1C(=O)c1ccccc1)NCCN1CCOCC1,–,–,–,–,–
CCC1(c2ccccc2)NC(=O)N(CC(=O)N2CC(=O)Nc3ccccc32)C1=O (configuration not stated),–[2.33 µM],–,–,–,–
CCOc1ccc(NC(=S)NCc2cccnc2)cc1,–,–,–,–,–
CCCN1CCC(NC(=O)C2CC=CCC2C(=O)O)CC1 (configuration not stated),–,–,–,–,–
CS(=O)(=O)c1ccccc1-c1nnc(NC(=O)c2cccc(N3C(=O)CCC3=O)c2)o1,?,–,2.5µM,–,79µM
O/N=C/c1cc(Cl)ccc1OCc1ccccc1Cl,–,–,–[11.4 µM],–,–
COC(=O)c1ccccc1NC(=O)C1CCN(C(=O)N2CC(C)Oc3ccccc32)CC1 (configuration not stated),–,–,–,–,–
CCC(CC)N1CCN(S(=O)(=O)c2ccc(OC)cc2)CC1,3.5µM,–,1.6µM,?,50µM
CSCCC(NC(=O)c1cccc(S(=O)(=O)N2CCOCC2)c1)C(=O)Nc1ccc(F)cc1 (configuration not stated),7.08µM,–,–,–,–
Cc1ccc(CNC(=O)c2nn(C)c3c2CS(=O)(=O)c2ccccc2-3)cc1,–,–,?,–,–
CC(C)Cn1c(-c2ccc(Br)o2)n[nH]c1=S,1.78µM,–,–,–,–
O=C(NN1CCOCC1)c1cccc2ccccc12,–,?,50µM,–,–
CC1CCN(CCNC(=S)Nc2ccc(Cl)cc2)CC1,45µM,–,–,–,–
O=c1c(Cl)c(NCCCO)cnn1-c1nc2ccccc2[nH]1,–[12.7 µM],–,–[11.4 µM],–,50µM
Cc1ccn(CCNC(=O)C2CCC(=O)N(Cc3ccc(Cl)cc3)C2)n1 (configuration not stated),·,–,–,–,–
O=C(Oc1c(CN2CCOCC2)cc(Cl)c2cccnc12)c1ccc(F)cc1,–,–,22µM,–,20µM
CC(=O)c1ccc(OCC(=O)Nc2ccc(N3CCCCC3)cc2)cc1,–[12.7 µM],–,?,?,45µM
Cc1c(S(=O)(=O)Nc2cc(Cl)ccc2Cl)c(=O)n(C)c(=O)n1C,–,–,–,–,–
Cc1ccccc1COC(=O)CNC(=O)c1sc2ccccc2c1Cl,–,–,–,–,–
C=CCn1c(Cc2ccccc2)nnc1SCc1nc2ccccc2c(=O)[nH]1,50.1µM,–,–,–,–
SMILES,G9a inh,GLS inh,JMJD2A Tudor inh,HP1b chromo inh,BAZ2B block
CCOc1nc(C)nc(NC(=O)NS(=O)(=O)c2ccccc2Cl)n1,–,–,–,–,–
COCCn1c(SCC(=O)NC(=O)NC(C)(C)C)nc2ccccc21,–,–,–,–,–
CC(C)(C)NC(=O)CSc1nnc(-c2ccncc2)n1Cc1ccccc1,–[12.7 µM],–,–,–,–
Cc1ccsc1-c1n[nH]c(=S)n1CC(C)C,?,–,8.91µM,–,–
Cc1cc(/C=N/O)c(C)n1-c1cccc(Cl)c1,45µM,–,?,?,50µM
O=C1c2ccccc2C(=O)N1N=Cc1ccc2c(c1)OCO2,·,–,·,·,·
CCc1cccc2sc(N3CCN(C(=O)C4CC4)CC3)nc12,–,–,–,–,–
CN1C(=O)/C(=C/c2ccccc2OCc2ccc(F)cc2)N(C)C1=S,–,–,–,–,–
COc1cc(/C=C/C=C2/CC/C(=C/C=C/c3ccc(O)c(OC)c3)C2=O)ccc1O,·,?,56.2µM,?,·

# High-throughput results from PubChem BioAssay.
